This is a sample that favours compounds with a hit; in the whole collection about 2.9% have one here.
CRFBP-R2 block: blocks CRF-induced signaling of the CRF-BP/CRF-R2 complex | HEK293 CRF-R2/CRF-BP, CRF-induced calcium fluorescence | 0.59% of 350,000 active | inhibition, % at 11.8 µM;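 active means inhibition of the ligand-induced calcium signal above about 50% at the single tested concentration, limit read from the data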
ABCB6 inh MLPCN: inhibitors of human ABC transporter ABCB6; AID 602162; Q9NP58; K562-ABCB6 porphyrin accumulation, flow cytometry, 1 h; hits give low values; 0.19% of 360,000 active; fluorescence ratio to DMSO, % at 10 µM;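 active means fluorescence ratio to DMSO below 75%, the collection mean minus 3 SD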;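 further: signal is porphyrin accumulated inside mitochondria; lower ratio means ABCB6 inhibition with less porphyrin fluorescence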
Target sequence (Q9NP58 whole entry, looked up): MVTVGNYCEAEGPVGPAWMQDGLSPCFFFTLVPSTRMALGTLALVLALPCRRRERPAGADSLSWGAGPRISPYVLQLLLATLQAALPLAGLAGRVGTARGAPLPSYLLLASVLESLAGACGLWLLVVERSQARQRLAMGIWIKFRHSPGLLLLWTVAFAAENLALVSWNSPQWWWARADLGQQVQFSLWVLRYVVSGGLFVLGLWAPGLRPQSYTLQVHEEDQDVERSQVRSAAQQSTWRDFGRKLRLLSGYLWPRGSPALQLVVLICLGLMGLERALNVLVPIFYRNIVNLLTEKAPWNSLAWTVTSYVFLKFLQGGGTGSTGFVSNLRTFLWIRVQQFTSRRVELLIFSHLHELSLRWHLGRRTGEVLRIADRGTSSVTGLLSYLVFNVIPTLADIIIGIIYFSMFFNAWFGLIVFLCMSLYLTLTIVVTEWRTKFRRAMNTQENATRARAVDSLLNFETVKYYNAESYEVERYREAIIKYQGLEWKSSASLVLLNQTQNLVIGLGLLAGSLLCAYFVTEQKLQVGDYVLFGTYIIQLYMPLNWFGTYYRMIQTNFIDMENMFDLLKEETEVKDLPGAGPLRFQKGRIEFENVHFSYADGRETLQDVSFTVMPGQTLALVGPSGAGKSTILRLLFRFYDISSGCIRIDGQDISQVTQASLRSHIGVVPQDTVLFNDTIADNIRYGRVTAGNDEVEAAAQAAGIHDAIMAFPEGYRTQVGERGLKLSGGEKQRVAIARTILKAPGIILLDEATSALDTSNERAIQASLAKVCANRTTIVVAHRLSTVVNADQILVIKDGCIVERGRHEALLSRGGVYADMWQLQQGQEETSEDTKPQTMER
MEKK2 mut-MEK5: signal of MEK5 binding to mutant human MEKK2 PB1 domain; percent response, % at 10 µM; 0.35% of 290,000 active; AID 1530; bead flow cytometry, Alexa488-MEK5 binding to MEKK2 mutant; in the data active means percent response above about 24%, passing the limit was not always enough
CRFR2-BP ag: CRF-BP/CRF-R2 complex agonism | HEK293 CRF-R2/CRF-BP, calcium dye fluorescence (FLIPR); percent of saturating CRF peptide response | activation, % at 13.2 µM | 0.46% of 350,000 active | AID 588473;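 active means activation of at least 50%, plus an integration ratio under a set limit after plate pattern correction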
MEKK3 PB1 HTS: modulators (inhibitors or enhancers) of MEK5 binding to human MEKK3 PB1 domain. bead-based flow cytometry, Alexa488-MEK5 binding to MEKK3; actives lie on both sides; 0 = blocked by unlabeled MEK5, 100 = vehicle. binding response (% of control), % at 10 µM. 1.4% of 290,000 active. AID 1529;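 active means binding response more than 3 SD above or below the average of its plate-row segment, actives on both sides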;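 further: Alexa488 bead fluorescence after subtracting the streptavidin-only scavenger bead signal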
MEKK2wt PB1 HTS: raises or lowers MEK5 binding to wildtype human MEKK2 PB1 domain | Q9Y2U5 | bead flow cytometry, Alexa488-MEK5 binding to MEKK2 WT; actives lie on both sides | binding response (% of control), % at 10 µM | 1.1% of 290,000 active | AID 1531; in the data active means binding response below about 67% or above about 130%
MEKK2wt confirm: raises or lowers MEK5 binding to wildtype human MEKK2, retest. shares compounds with MEKK3 PB1 HTS. binding response (% of control), % at 10 µM. bead flow cytometry, Alexa488-MEK5 binding to MEKK2 WT; actives lie on both sides. 2.4% of 5,900 active; in the data active means binding response below about 16% or above about 210%; inactive means in between
MEKK2mut confirm: signal of MEK5 binding to mutant human MEKK2, retest. bead flow cytometry, Alexa488-MEK5 binding to MEKK2 mutant. 2% of 5,900 active. percent response, % at 10 µM. shares compounds with MEKK3 PB1 HTS. AID 1893; in the data active means percent response mostly above about 71%, no sharp cut-off; inactive means mostly below about 38%;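 further: higher means compound restores mutant binding toward wildtype level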
MEKK3-MEK5 inh: MEKK3-MEK5 PB1 inhibition, single concentration confirmation; shares compounds with MEKK3 PB1 HTS; bead flow cytometry, Alexa488-MEK5 binding to MEKK3; hits give low values; binding response (% of control), % at 10 µM; 1.8% of 5,900 active; AID 1894;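 active means binding response below 72% of control, or above a set upper limit, though filed actives all read lower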
Of the large screens only hits and unclear results are named; the others gave an inactive call (follow-up assays come after a bar, where shown); ! = repeats disagree; [ ] = dose if it differs, or a comment.

COc1ccc(-n2c(=S)[nH]c3cc(C(=O)Nc4ccccc4OC)ccc3c2=O)cc1	MEKK3 PB1 HTS 132.0 (no result: CRFBP-R2 block, ABCB6 inh MLPCN, CRFR2-BP ag) | MEKK2wt confirm inactive | MEKK2mut confirm inactive | MEKK3-MEK5 inh inactive
Cc1c(C(=O)N2CCC[C@H]2C(N)=O)oc2c(F)cccc12	none
O=C(CNC(=S)NC(=O)c1ccc(F)cc1)c1ccccc1	MEKK3 PB1 HTS 136.0 | MEKK2wt confirm inactive | MEKK2mut confirm inactive | MEKK3-MEK5 inh inactive
Cc1ccc(C(C)C)c(OCC(=O)NNC(=O)CC2OC(=O)c3ccccc32)c1 (stereo not given)	none (no result: MEKK2 mut-MEK5, MEKK3 PB1 HTS, MEKK2wt PB1 HTS)
CNC(=O)N(C1=NCCCCC1)c1ccc(Br)cc1	MEKK3 PB1 HTS 129.0 | MEKK2wt confirm inactive | MEKK2mut confirm inactive | MEKK3-MEK5 inh inactive
CCCNC(=O)CSc1nc(-c2cccs2)cc(C(F)(F)F)n1	none
Cc1ccc(SCC(=O)OCC(=O)N(CC(C)C)c2c(N)n(Cc3ccccc3)c(=O)[nH]c2=O)c(C)c1	none (no result: MEKK2 mut-MEK5, MEKK3 PB1 HTS, MEKK2wt PB1 HTS)
NC(N)=N/N=C/c1ccc(OCc2ccccc2)cc1	MEKK2wt PB1 HTS 162[inhibitor] | MEKK2wt confirm inactive | MEKK2mut confirm inactive | MEKK3-MEK5 inh inactive
Cc1ccc2cc(/C=C/C(=O)c3ccco3)c(Cl)nc2c1	none
COC(=O)Cn1c(=NC(=O)c2ccc(OC)c(OC)c2)sc2cc(OC)ccc21	none
O=C1CC(NS(=O)(=O)c2cccs2)CN1c1ccccc1 (stereo not given)	none (no result: MEKK2 mut-MEK5, MEKK3 PB1 HTS, MEKK2wt PB1 HTS)
CS(=O)(=O)N1N=C(c2ccc(Cl)cc2)CC1c1cccs1 (stereo not given)	none
CCOC(=O)c1sc2nc(CSc3ccccc3)nc(N3CCCN(C)CC3)c2c1C	MEKK3 PB1 HTS 130 | MEKK2wt confirm inactive | MEKK2mut confirm inactive | MEKK3-MEK5 inh inactive
Cc1ccc(Nc2cnn(C34CC5CC(CC(CC(=O)O)(C5)C3)C4)c(=O)c2Cl)c(Cl)c1	none
COc1ccc(NC(=O)Cc2c(Sc3ccccc3)c3ccccc3n2C)cc1	MEKK3 PB1 HTS 154 | MEKK2wt confirm inactive | MEKK2mut confirm inactive | MEKK3-MEK5 inh inactive
CC(C)OC(=O)N(C)C[C@H]1OCc2cn(nn2)CCCC(=O)N([C@H](C)CO)C[C@@H]1C	none (no result: MEKK2 mut-MEK5, MEKK3 PB1 HTS, MEKK2wt PB1 HTS)
CN(C)c1ccc(C(C(=O)NC2CCCC2)N(C(=O)c2csnn2)C2CC2)cc1 (stereo not given)	none
CC(C)(C)C1CCc2onc(C(=O)Nc3cccc(O)c3)c2C1 (stereo not given)	none (no result: CRFBP-R2 block, CRFR2-BP ag)
Cc1cc(=O)[nH]c(N/N=C/C2=C(N3CCOCC3)C(=C\c3ccc(Cl)cc3)/CC2)n1	MEKK3 PB1 HTS 135 | MEKK2wt confirm inactive | MEKK2mut confirm inactive | MEKK3-MEK5 inh inactive
Nc1ccc(C23CC4CC(CC(C4)C2)C3)cc1	MEKK3 PB1 HTS 41[inhibitor] | MEKK2wt confirm inactive | MEKK2mut confirm inactive | MEKK3-MEK5 inh inactive
COc1ccc(-c2ccnc(SCC(=O)c3ccc(OC)c(OC)c3)n2)cc1	MEKK3 PB1 HTS 132 | MEKK2wt confirm inactive | MEKK2mut confirm inactive | MEKK3-MEK5 inh inactive
COc1cccc(OCc2cc(C(=O)N(C)C3CCCCC3)no2)c1	none (no result: MEKK2 mut-MEK5, MEKK3 PB1 HTS, MEKK2wt PB1 HTS)
c1ccc(-c2ccc(OCCCNC3CCCC3)cc2)cc1	none
Cc1c(C(=O)N/N=C/c2ccc(O)c(Br)c2)sc(N)c1C#N	MEKK3 PB1 HTS 132 | MEKK2wt confirm inactive | MEKK2mut confirm inactive | MEKK3-MEK5 inh inactive
O=C(NN1C(=O)c2cc(Br)ccc2NC1c1ccccc1Cl)c1ccncc1 (stereo not given)	none
Cc1cc(C)cc(NC(=O)C2CCCN(c3nc(C)cc(C)n3)C2)c1 (stereo not given)	none
CN1CCc2c(sc(NC(=O)c3ccc4ccccc4c3)c2C(N)=O)C1	MEKK2wt PB1 HTS 135 (no result: CRFBP-R2 block, CRFR2-BP ag) | MEKK2wt confirm inactive | MEKK2mut confirm inactive | MEKK3-MEK5 inh inactive
Cc1ccc(NC(=O)c2c([N+](=O)[O-])c(C(C)(C)C)nn2C)c(C)c1	MEKK3 PB1 HTS 137 | MEKK2wt confirm inactive | MEKK2mut confirm inactive | MEKK3-MEK5 inh inactive
Cc1ccc(NC(=O)CC2Oc3ccc(C)cc3NC2=O)cc1 (stereo not given)	none
COc1ccc(C2C(C(=O)Nc3cc(C)on3)c3ccccc3C(=O)N2C)cc1OC (stereo not given)	MEKK3 PB1 HTS 0.0[inhibitor], MEKK2wt PB1 HTS 0.0[inhibitor] | MEKK2wt confirm inactive | MEKK2mut confirm inactive | MEKK3-MEK5 inh inactive
CCOC(=O)c1c(C)[nH]c(C(=O)NCc2ccco2)c1C	MEKK3 PB1 HTS 143.0 (no result: CRFBP-R2 block, ABCB6 inh MLPCN, CRFR2-BP ag) | MEKK2wt confirm inactive | MEKK2mut confirm inactive | MEKK3-MEK5 inh inactive
O=C(CSc1nc(O)c(Cc2ccccc2)c(=O)[nH]1)N1CCOCC1	MEKK3 PB1 HTS 131 | MEKK2wt confirm inactive | MEKK2mut confirm inactive | MEKK3-MEK5 inh inactive
O=C1C(Cl)=C(N2CCCCC2)C(=O)C(Cl)=C1c1cnc(N2CCCCC2)s1	MEKK3 PB1 HTS 62[inhibitor], MEKK2wt PB1 HTS 60[inhibitor] | MEKK2wt confirm inactive | MEKK2mut confirm inactive | MEKK3-MEK5 inh inactive
COc1ccc(-c2ccnc(SCC(=O)N3CCN(c4ccccc4)CC3)n2)cc1	CRFBP-R2 block 61, MEKK3 PB1 HTS 137 | MEKK2wt confirm inactive | MEKK2mut confirm inactive | MEKK3-MEK5 inh inactive
Cc1ccc(C(=O)NS(=O)(=O)c2ccc(N=NN(C)C)cc2)cc1	none
O=C1C2C3C=CC(C3)C2C(=O)N1c1ccc2ccccc2n1 (stereo not given)	none
O=C(CN1CCCc2ccccc21)N/N=C/c1ccccc1O	MEKK3 PB1 HTS 128 | MEKK2wt confirm inactive | MEKK2mut confirm inactive | MEKK3-MEK5 inh inactive
Nc1ccc(C23CC4CC(CC(O)(C4)C2)C3)cc1	none
Cc1cc(C(=O)NNC(=S)NCC(C)C)cs1	MEKK3 PB1 HTS 75[inhibitor] | MEKK2wt confirm inactive | MEKK2mut confirm inactive | MEKK3-MEK5 inh inactive
Cc1cc(C(=O)COC(=O)C23CC4CC(CC(O)(C4)C2)C3)c(C)n1-c1c(C)n(C)n(-c2ccccc2)c1=O	none
CC(NC(=O)CN(c1ccccc1F)S(C)(=O)=O)c1ccccc1 (stereo not given)	MEKK2 mut-MEK5 27 | MEKK2wt confirm inactive | MEKK2mut confirm inactive | MEKK3-MEK5 inh inactive
CCOC(=O)Cn1c(=N)n(CCOc2ccc3ccccc3c2)c2ccccc21	MEKK2wt PB1 HTS 146 | MEKK2wt confirm inactive | MEKK2mut confirm inactive | MEKK3-MEK5 inh inactive
O=C(Nc1ccccc1C(=O)NCCc1ccccc1)c1cnccn1	none
